SIRT5 block: sirtuin-5 (human) deacylase inhibition | Q9NXA8 | Purified SirT5, succinyl-peptide AMC, trypsin-coupled fluorescence | inhibition, % at 15 µM | actives 1.1% (n = 330,000) | AID 652115; in the data active = inhibition above about 15%
INS-1E GSIS act: GLuc luminescence reporter in INS-1E cells, primary screen for activators of glucose-dependent secretion of insulin. INS-1E GLuc reporter insulin secretion, 2-3 h. AID 743287. actives 0.61% (n = 370,000). activation, % at 16.6 µM;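 active = lowest replicate activation of at least 40%, so every replicate reaches that level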
FGF22 binding: binders of recombinant human FGF22 by thermal shift | Q9HCT0 | actives 1.5% (n = 340,000) | SYPRO orange fluorescence; percent of sucrose octasulfate shift, DMSO zero | activity (Tm shift, normalised), % at 9.99 µM;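 active = mean Tm shift, scaled 0 neutral to 100 positive control, at about 1.3% or above, every replicate too, limit read from the data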
Target sequence (Q9HCT0 whole entry, looked up): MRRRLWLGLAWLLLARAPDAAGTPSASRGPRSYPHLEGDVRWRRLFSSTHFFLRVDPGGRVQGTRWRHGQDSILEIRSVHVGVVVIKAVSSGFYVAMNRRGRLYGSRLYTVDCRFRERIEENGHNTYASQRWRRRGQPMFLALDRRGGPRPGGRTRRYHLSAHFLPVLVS
Casp6 inh: blocks human caspase-6 cleavage activity | AID 686996 | P55212 | inhibition, % at 12.5 µM | actives 0.53% (n = 350,000) | purified caspase-6, Z-VEID-R110 cleavage fluorescence;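 active = mean inhibition across replicates at least about 35%, with every replicate also reaching that limit, limit read from the data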
Target sequence (P55212 24-179 limits assumed): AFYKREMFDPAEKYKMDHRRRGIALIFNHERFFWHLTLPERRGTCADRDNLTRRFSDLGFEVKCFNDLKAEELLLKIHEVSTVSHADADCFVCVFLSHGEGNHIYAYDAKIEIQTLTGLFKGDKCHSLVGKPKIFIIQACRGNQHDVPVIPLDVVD
Target sequence (P55212 194-293 limits assumed): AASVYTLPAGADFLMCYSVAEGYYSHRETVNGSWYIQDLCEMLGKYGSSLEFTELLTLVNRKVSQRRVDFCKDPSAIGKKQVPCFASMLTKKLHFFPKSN
ERAP1 inh: blocks human ERAP1 aminopeptidase activity. recombinant ERAP1, Leu-AMC fluorescence, 60 min. inhibition, % at 10.7 µM. actives 0.15% (n = 340,000). AID 652197;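 active = mean replicate inhibition of at least 30%, or all replicates individually reaching that 30% level; inactive = mean below 30% and not every replicate reaching it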
Hits are given with their value; - = inactive; . = not tested or not shown. Shown are actives, neighbours in structure and some others; about 3.3% of the full set was active somewhere.

SMILES | SIRT5 block | INS-1E GSIS act | FGF22 binding | Casp6 inh | ERAP1 inh
CC(C)CC#Cc1ccc2c(c1)O[C@H](CN(C)C(=O)C1CCCCC1)[C@@H](C)CN([C@@H](C)CO)S2(=O)=O | 27 | 55 | - | - | -
CC(C)C#Cc1cnc2c(c1)C(=O)N([C@@H](C)CO)C[C@@H](C)[C@H](CN(C)C(=O)Cc1ccccn1)O2 | - | - | - | - | -
C/C(=N/NC(=O)c1ccoc1C)c1cccc(NC(=O)C(F)(F)F)c1 | . | - | . | . | .
COc1ccc(CN(C)C[C@@H]2Oc3ccc(NC(=O)Nc4ccc5c(c4)OCO5)cc3C(=O)N([C@H](C)CO)C[C@@H]2C)cc1 | - | - | - | - | -
CCN(CC)C(C(=O)NC1CCCCC1)c1ccc(C)cc1 (stereo unspecified) | - | - | 43.5 | - | -
Cc1cccc(C(=O)OC(C)CN2C(C)CCCC2C)c1 (stereo unspecified) | - | - | - | - | -
COc1ccc(CNC(=O)CCS(=O)(=O)c2ccc3c(c2)NC(=O)C(C)S3)cc1 (stereo unspecified) | - | - | - | - | -
CC(=O)N(C1=C(Cl)C(=O)c2ccccc2C1=O)C1CCCCC1 | - | - | - | - | 68.3
CCN(C[C@H]1N[C@@](CC)(C(=O)OC)[C@H]2C(=O)N(C)C(=O)[C@@H]12)S(=O)(=O)c1ccc(OC)cc1 | - | 52.1 | - | - | -
CN(C)c1cccc2c1c(NS(=O)(=O)c1cn(C)cn1)nn2C | - | - | - | 52 | -
COc1ccc(Cn2c(C)nc([N+](=O)[O-])c2SCC(=O)O)cc1[N+](=O)[O-] | - | - | - | - | -
COc1ccc(CN2C(=O)C(CC(=O)NCCCN(C)C)CC(C(=O)N(C(C)C)C(C)C)=C2C)cc1 (stereo unspecified) | - | - | - | - | .
O=C1CCCCCN1C(=O)c1ccccc1 | . | . | 43 | - | -
C=CCC1c2cccc(C(=O)O)c2C(=O)N1c1cccc(C)c1 (stereo unspecified) | - | - | - | - | -
C[C@@H]1CN([C@H](C)CO)C(=O)Cc2cc(NC(=O)CCCCCC(=O)Nc3ccccc3N)ccc2O[C@@H]1CN(C)S(=O)(=O)c1ccc(F)cc1 | . | - | - | - | -
COc1ccc(OC)c(/C=N/n2c(C)nc3ccccc3c2=O)c1 | - | - | - | - | -
C[C@@H]1CN([C@H](C)CO)C(=O)c2cc(NS(=O)(=O)c3ccc(Cl)cc3)ccc2O[C@@H](C)CCCCO[C@@H]1CN(C)Cc1ccc(C(F)(F)F)cc1 | 17 | - | - | - | -
CNC(=O)C1CC(=O)N(c2ccc(OCC(=O)NCc3ccccc3)cc2)C1 (stereo unspecified) | 25 | - | - | - | -
Cc1ccc(S(=O)(=O)N2C[C@H]3[C@H]4C(=O)N(c5ccccc5)C(=O)[C@H]4C[C@H](OC(=O)NCc4ccco4)[C@@]3(O)C2)cc1 | - | - | - | - | -
C[C@@H]1CCCCO[C@H](CN(C)C(=O)Nc2ccc(F)cc2)[C@@H](C)CN([C@H](C)CO)C(=O)c2cc(NC(=O)Nc3ccc(C(F)(F)F)cc3)ccc2O1 | - | - | - | - | -
C[C@@H]1CN([C@@H](C)CO)C(=O)c2cccc(NC(=O)Nc3ccc(C(F)(F)F)cc3)c2O[C@@H]1CN(C)S(=O)(=O)c1ccc(Cl)cc1 | - | - | - | - | -
CCC(C)C(NC(=O)OC(C)(C)C)C(=O)NC(C)C(N)=O (stereo unspecified) | - | - | 43 | - | -
O=C(NCCc1cnc[nH]1)c1ccc(-c2ccccc2)cc1 | 17 | . | - | - | -
COCc1cn(CC[C@H]2CC[C@@H](NC(=O)Nc3ccc(Cl)cc3)[C@H](CO)O2)nn1 | - | - | - | - | -
Cc1cc(C)n2nc(SCc3nnc(SCCCCl)o3)nc2n1 | - | - | - | - | -
SMILES | SIRT5 block | INS-1E GSIS act | FGF22 binding | Casp6 inh | ERAP1 inh
Cc1ccc(NC(=O)CN2C(=O)N/C(=C/c3ccc(C)s3)C2=O)cc1 | . | 99 | . | . | .
CCCNC(=O)N1CCC2(CC1)CN(C(=O)NC(C)C)[C@H](CO)c1c2c2ccc(OC)cc2n1C | - | - | - | - | -
COc1cc2c(cc1OC)C(Nc1ccccc1)=NC(C)(C)C2 | - | 56.8 | - | - | -
O=C(CN1CCN(S(=O)(=O)c2ccccc2)CC1)Nc1ccc(N2CCOCC2)cc1 | . | - | . | . | .
COc1ccc(CC(=O)Nc2nnc(C(C)C)s2)cc1 | - | - | - | - | -
CC1CCCCC12NC(=O)N(CC(=O)NCc1ccccc1)C2=O (stereo unspecified) | - | - | - | - | -
COc1ccc(NC(=O)Nc2ccc3c(c2)C(=O)N([C@H](C)CO)C[C@H](C)[C@@H](CN(C)C(=O)c2ccccc2)OCCCC[C@@H](C)O3)cc1 | - | - | - | - | -
COCC1CCN(Cc2nc(-c3ccc(OC)cc3)no2)CC1 | - | - | 43 | - | -
CC(C)NC(=S)N1CCCN(c2ncccc2[N+](=O)[O-])CC1 | 17.5 | - | - | - | -
CCOc1cc(/C=C2\SC(=S)N(NS(=O)(=O)c3ccccc3)C2=O)ccc1O | - | - | - | - | -
COc1ccc(OC)c(NC(=O)CSc2nnc(CNC(=O)c3cccs3)o2)c1 | 21 | - | - | - | -
Cc1ccc(S(=O)(=O)NCC2CCCO2)cc1 (stereo unspecified) | - | - | - | - | -
COC(=O)C(C(=O)OC)c1ncc(C(F)(F)F)cc1Cl | - | - | - | - | .
CCC(=O)Nc1ccc2c(c1)OC[C@@H](C)N(Cc1ccccc1)C[C@@H](C)[C@H](OC)CN(C)C2=O | - | - | - | - | -
O=C(C[C@@H]1C[C@H]2c3cc(NS(=O)(=O)c4ccccc4)ccc3O[C@H]2[C@@H](CO)O1)NCC1CC1 | - | - | - | - | -
Cc1c([N+](=O)[O-])cc(C(=O)Nc2ccc(NC(=O)c3ccco3)cc2)cc1[N+](=O)[O-] | 19 | - | - | - | -
CCCNC(=O)C[C@@H]1C[C@@H]2c3cc(NC(=O)C4CCC4)ccc3O[C@@H]2[C@@H](CO)O1 | - | - | . | - | -
COc1ccc(C2CNC(=O)C2)cc1OC1CCCC1 (stereo unspecified) | - | 45.4 | - | - | -
NC(=O)CSc1nnc2ccc(-c3ccc(Cl)cc3)nn12 | - | - | . | - | -
CCOC(=O)C1=C(COC(=O)/C=C/c2ccc(OC)cc2)NC(=O)NC1C (stereo unspecified) | - | - | - | - | -
COc1ccccc1NC(=O)Nc1ccc(Cc2ccncc2)cc1 | - | . | 43 | - | -
COc1cc(C(=O)Nc2cc(C(F)(F)F)ccc2N2CCOCC2)ccc1OCC(=O)N1CCOCC1 | - | 50.1 | - | - | -
COc1ccc2c3c([nH]c2c1)[C@H](CO)N(Cc1cc(F)ccc1F)CC31CCN(C(C)=O)CC1 | . | - | - | . | .
Cc1ccc2c(c1)c1c(n2CC(O)CNC(C)(C)C)CCCC1 (stereo unspecified) | . | - | - | 65.1 | -
C[C@@H]1CN([C@@H](C)CO)C(=O)Cc2cc(NS(=O)(=O)c3cn(C)cn3)ccc2O[C@@H]1CN(C)Cc1ccc(-c2ccccc2)cc1 | - | - | - | - | -
O=C(C[C@H]1CC[C@@H]2[C@H](COC[C@H](O)CN2Cc2ccc3c(c2)OCO3)O1)Nc1ccc(-c2ccccc2)cc1 | - | - | - | - | -
COc1ccc(C(=O)CSc2nnc(CNc3ccc(C)cc3C)o2)cc1 | . | 59 | . | . | .
